The values that follow come from ChEMBL document CHEMBL1961873, “Compounds: GSK PKIS; Assays: Nanosyn kinase panel” (2012).

Experiment [1] addresses Serine/threonine-protein kinase MARK2 (Homo sapiens) (UniProt Q7KZI7). The conditions noted are these: at 1 µM.
Experiment [2] deals with PAS domain-containing serine/threonine-protein kinase (Homo sapiens) (UniProt Q96RG2). The note with it: at 0.1 µM.
Experiment [3] shares this target. The conditions noted are these: at 1 µM.
Experiment [4] deals with Phosphorylase b kinase gamma catalytic chain, skeletal muscle/heart isoform (Homo sapiens) (UniProt Q16816). The conditions noted are these: at 0.1 µM.
Chain of Phosphorylase b kinase gamma catalytic chain, skeletal muscle/heart isoform (Homo sapiens) (Q16816 whole entry, looked up, canonical isoform): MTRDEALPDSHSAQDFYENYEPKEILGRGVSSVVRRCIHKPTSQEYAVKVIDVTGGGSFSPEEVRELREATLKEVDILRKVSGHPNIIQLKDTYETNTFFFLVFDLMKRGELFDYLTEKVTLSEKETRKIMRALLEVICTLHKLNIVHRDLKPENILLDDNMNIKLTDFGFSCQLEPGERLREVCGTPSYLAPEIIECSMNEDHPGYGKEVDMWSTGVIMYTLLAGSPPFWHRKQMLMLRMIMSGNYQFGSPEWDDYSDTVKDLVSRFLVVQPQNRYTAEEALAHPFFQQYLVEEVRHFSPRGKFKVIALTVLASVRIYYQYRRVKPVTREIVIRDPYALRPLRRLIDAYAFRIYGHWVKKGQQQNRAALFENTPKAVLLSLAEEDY
Experiment [5] has the same target. The conditions noted are these: at 1 µM.
For experiment [6], the target named is T1, Phosphorylase b kinase gamma catalytic chain, liver/testis isoform (Homo sapiens) (UniProt P15735).
T1 sequence (whole entry): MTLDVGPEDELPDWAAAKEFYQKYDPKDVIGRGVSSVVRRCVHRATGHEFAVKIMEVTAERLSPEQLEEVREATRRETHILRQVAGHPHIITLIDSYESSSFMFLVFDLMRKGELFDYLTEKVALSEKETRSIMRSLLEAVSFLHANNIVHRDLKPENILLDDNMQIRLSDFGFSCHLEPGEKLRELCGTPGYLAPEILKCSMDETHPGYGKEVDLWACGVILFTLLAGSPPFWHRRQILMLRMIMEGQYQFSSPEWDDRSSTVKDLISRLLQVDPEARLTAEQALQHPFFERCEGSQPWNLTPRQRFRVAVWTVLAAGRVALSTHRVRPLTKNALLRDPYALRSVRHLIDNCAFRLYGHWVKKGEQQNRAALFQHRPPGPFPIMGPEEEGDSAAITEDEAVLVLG
The note with it: at 0.1 µM.

The target of experiment [7] is T1, Phosphorylase b kinase gamma catalytic chain, liver/testis isoform (Homo sapiens). The conditions noted are these: at 1 µM.
In experiment [8] the target is Serine/threonine-protein kinase pim-1 (Homo sapiens) (UniProt P11309). The conditions noted are these: at 0.1 µM.
Chain of Serine/threonine-protein kinase pim-1 (Homo sapiens) (P11309 whole entry, looked up): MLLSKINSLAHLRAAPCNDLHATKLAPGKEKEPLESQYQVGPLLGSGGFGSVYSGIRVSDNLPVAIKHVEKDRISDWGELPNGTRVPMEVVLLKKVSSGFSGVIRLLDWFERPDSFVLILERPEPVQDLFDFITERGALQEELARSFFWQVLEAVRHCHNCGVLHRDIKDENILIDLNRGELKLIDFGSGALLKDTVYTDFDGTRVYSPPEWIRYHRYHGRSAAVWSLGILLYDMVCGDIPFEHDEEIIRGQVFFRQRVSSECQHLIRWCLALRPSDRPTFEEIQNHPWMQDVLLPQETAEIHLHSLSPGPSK
For experiment [9] the target is unchanged. The conditions noted are these: at 1 µM.
Experiment [10] has as its target Serine/threonine-protein kinase pim-2 (Homo sapiens) (UniProt Q9P1W9). The conditions noted are these: at 0.1 µM.
The target is the same in experiment [11]. The conditions noted are these: at 1 µM.
For experiment [12], the target named is Serine/threonine-protein kinase pim-3 (Homo sapiens) (UniProt Q86V86). The conditions noted are these: at 0.1 µM.
The target is the same in experiment [13]. The conditions noted are these: at 1 µM.
Experiment [14] addresses T2, MAP kinase-activated protein kinase 5 (Homo sapiens) (UniProt Q8IW41).
T2 sequence (whole entry): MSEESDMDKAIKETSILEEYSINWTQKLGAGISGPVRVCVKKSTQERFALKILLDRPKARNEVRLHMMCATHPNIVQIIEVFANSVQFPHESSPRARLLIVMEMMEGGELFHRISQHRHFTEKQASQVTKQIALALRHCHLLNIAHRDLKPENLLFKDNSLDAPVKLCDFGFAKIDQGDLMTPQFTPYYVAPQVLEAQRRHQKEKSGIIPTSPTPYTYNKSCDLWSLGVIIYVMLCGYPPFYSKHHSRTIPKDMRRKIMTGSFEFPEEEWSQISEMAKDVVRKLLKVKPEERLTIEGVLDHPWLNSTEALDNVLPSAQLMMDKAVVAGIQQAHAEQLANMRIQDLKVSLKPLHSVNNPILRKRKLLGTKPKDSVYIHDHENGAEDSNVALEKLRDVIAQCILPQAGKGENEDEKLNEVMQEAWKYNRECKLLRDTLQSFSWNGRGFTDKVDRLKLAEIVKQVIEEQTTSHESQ
The conditions noted are these: at 0.1 µM.

The target in experiment [15] is T2, MAP kinase-activated protein kinase 5 (Homo sapiens). The note with it: at 1 µM.
Experiment [16] addresses Serine/threonine-protein kinase SIK1 (Homo sapiens) (UniProt P57059). The conditions noted are these: at 0.1 µM.
Experiment [17] has the same target. The note with it: at 1 µM.
The target in experiment [18] is Serine/threonine-protein kinase SIK2 (Homo sapiens) (UniProt Q9H0K1). The note with it: at 0.1 µM.
Chain of Serine/threonine-protein kinase SIK2 (Homo sapiens) (Q9H0K1 whole entry, looked up): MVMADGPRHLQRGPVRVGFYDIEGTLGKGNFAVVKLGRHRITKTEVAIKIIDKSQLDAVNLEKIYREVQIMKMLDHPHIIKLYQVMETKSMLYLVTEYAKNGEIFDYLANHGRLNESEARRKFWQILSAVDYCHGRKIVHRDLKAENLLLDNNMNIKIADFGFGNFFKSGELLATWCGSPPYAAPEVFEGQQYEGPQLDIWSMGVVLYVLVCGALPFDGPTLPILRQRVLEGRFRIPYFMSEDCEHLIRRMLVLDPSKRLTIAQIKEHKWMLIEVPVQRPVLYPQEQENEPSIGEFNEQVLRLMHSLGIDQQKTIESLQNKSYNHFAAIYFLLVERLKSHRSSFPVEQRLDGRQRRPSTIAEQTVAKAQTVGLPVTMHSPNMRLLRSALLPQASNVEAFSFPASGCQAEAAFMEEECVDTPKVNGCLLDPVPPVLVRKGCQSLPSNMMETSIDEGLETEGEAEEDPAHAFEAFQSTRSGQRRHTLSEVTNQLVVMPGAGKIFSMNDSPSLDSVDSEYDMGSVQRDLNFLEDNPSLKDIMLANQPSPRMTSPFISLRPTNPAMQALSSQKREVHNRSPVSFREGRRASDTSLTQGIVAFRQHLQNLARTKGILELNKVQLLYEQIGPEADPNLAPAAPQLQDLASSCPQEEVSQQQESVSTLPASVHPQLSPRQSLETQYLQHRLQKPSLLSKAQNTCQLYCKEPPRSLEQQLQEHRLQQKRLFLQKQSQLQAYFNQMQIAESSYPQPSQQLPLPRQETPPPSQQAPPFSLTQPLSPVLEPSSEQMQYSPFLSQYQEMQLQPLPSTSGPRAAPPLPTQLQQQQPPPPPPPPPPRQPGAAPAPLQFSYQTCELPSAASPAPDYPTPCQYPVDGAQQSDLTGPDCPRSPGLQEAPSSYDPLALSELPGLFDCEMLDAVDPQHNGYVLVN
The target is the same in experiment [19]. The note with it: at 1 µM.
Experiment [20] deals with T3, Serine/threonine-protein kinase TBK1 (Homo sapiens) (UniProt Q9UHD2).
T3 sequence (whole entry): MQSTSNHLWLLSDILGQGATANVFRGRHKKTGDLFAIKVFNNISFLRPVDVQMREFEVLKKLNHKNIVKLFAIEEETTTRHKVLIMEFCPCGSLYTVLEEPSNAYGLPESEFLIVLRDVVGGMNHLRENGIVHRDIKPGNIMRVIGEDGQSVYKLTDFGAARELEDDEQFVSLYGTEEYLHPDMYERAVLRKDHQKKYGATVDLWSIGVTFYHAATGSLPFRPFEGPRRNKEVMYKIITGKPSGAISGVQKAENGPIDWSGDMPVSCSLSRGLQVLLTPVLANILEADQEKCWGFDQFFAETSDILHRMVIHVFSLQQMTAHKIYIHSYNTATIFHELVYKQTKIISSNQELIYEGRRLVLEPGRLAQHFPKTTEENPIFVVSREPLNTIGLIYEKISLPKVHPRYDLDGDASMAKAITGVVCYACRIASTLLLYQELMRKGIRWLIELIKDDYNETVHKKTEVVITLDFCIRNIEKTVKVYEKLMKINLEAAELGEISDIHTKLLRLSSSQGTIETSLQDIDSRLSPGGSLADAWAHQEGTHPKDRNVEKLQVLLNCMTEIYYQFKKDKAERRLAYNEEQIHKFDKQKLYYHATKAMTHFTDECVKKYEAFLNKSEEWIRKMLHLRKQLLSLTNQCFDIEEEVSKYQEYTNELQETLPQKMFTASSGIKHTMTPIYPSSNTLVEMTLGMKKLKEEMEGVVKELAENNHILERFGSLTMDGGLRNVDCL
The note with it: at 0.1 µM.

Chain of Serine/threonine-protein kinase pim-2 (Homo sapiens) (Q9P1W9 whole entry, looked up): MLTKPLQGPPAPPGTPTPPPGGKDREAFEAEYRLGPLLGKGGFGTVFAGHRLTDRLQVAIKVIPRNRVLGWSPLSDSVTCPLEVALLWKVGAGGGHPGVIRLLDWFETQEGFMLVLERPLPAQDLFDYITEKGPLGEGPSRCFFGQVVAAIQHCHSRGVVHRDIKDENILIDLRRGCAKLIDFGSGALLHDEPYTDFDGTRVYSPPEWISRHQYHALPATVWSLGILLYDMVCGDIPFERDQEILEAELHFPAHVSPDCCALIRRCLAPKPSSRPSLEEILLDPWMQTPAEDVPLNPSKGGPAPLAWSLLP
Chain of Serine/threonine-protein kinase MARK2 (Homo sapiens) (Q7KZI7 whole entry, the tested form may be a part): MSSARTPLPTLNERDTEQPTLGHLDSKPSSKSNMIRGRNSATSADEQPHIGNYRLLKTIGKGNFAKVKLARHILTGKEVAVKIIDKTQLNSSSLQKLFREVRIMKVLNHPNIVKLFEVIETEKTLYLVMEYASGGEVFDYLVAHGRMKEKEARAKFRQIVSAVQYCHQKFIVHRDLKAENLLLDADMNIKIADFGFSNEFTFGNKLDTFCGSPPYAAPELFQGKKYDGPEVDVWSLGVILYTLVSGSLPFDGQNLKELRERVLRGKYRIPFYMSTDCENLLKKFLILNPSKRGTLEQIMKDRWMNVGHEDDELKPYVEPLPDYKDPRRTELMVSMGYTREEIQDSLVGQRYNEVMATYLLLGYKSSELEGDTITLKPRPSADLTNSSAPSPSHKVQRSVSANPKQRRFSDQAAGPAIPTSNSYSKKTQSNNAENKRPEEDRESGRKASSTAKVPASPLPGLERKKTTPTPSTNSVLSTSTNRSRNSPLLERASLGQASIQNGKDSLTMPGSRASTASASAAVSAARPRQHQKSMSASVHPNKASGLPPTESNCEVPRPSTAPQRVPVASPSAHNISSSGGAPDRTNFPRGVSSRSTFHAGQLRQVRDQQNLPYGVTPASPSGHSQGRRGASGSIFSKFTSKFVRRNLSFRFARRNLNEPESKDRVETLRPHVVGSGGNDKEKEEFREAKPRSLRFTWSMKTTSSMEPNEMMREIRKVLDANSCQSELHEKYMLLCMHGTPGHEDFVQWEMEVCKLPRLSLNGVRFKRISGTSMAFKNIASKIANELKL
Chain of Serine/threonine-protein kinase SIK1 (Homo sapiens) (P57059 whole entry): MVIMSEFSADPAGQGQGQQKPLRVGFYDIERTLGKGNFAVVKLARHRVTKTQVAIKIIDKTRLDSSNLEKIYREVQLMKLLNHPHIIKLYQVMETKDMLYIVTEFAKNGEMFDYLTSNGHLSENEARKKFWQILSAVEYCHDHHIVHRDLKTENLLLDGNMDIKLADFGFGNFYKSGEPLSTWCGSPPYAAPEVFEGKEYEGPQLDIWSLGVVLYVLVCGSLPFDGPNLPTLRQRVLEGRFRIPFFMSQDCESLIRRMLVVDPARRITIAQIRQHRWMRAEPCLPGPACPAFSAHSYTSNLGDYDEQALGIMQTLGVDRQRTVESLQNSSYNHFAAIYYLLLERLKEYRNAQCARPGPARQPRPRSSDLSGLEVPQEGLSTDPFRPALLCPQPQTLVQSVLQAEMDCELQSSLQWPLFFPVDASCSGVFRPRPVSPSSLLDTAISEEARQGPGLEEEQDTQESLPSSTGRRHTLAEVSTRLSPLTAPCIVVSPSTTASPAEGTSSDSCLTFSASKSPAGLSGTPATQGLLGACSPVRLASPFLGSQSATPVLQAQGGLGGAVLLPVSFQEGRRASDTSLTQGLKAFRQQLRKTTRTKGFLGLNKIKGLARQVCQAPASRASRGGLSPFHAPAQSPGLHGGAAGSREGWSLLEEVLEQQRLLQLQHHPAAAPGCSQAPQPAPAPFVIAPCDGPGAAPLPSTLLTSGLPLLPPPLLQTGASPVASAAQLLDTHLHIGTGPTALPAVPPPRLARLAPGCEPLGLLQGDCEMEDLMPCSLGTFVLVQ

On to `COc1cccc(-n2nc(C)c3c(N/N=C(\C)c4ccncc4)ncnc32)c1`, for which the inhibition (as a rule, the change of the read-out against control, counted positive when it falls) in experiment [1] is 0.88%; in experiment [2] it was 1.38%; in [3] it was 0.57%; in [4], 0.48%; in experiment [5], 2.64%; in experiment [6], 0.83%. Moreover, the inhibition is 0.29% in experiment [7]; -0.49% in [8]; 0.18% in experiment [9]; -0.5% in [10]; -0.42% in experiment [11]; -0.59% in experiment [12]. For the same molecule, the inhibition in experiment [13] is -1.03%; in experiment [14], -0.18%; in [15], -0.64%; in experiment [16] it was 1.56%; in [17] it was 3.69%; in [18], 0.4%. For the same molecule, the figures for the inhibition in experiment [19] and in experiment [20] were -0.38% and -0.16%, respectively.
Regarding `N#Cc1c(NC(=O)c2ccccc2F)sc2c1CCCC2`, the inhibition was 3.45% in experiment [1]; 1.88% in experiment [2]; 1.22% in experiment [3]; 1.23% in [4]; 2.36% in experiment [5]; -2.2% in [6]. The inhibition is -2.57% in [7]; 0.9% in experiment [8]; 2.11% in experiment [9]; 0.14% in [10]; 0.56% in experiment [11]; 0.44% in [12]. Also, the inhibition is 2.71% in experiment [13]; -0.42% in experiment [14]; -0.7% in [15]; 0.64% in [16]; 2.74% in [17]; -2.07% in experiment [18]. In addition, the inhibition in [19] was -0.94%; in experiment [20], -1.61%.
Consider `CCOc1nccc2c1nc(-c1nonc1N)n2CC`, for which the inhibition worked out at 1.46% in experiment [1]; 1.66% in experiment [2]; 5.36% in [3]; 3.39% in [4]; 5.97% in experiment [5]; 4.34% in experiment [6]. The inhibition came out at 9.55% in experiment [7]; 0.76% in [8]; 2.04% in experiment [9]; 0.25% in experiment [10]; 1.49% in [11]; 3.33% in [12]. Moreover, the inhibition in experiment [13] was found to be 5.37%; in [14] it was 2.15%; in experiment [15], 3.99%; in [16], 4.04%; in experiment [17] it was 5.99%; in experiment [18], 4.45%. Also, the values for the inhibition in [19] and in experiment [20] were 9.31% and 1.76%, respectively.
On to `CN1CCN(C(=O)c2ccc(NC(=O)Nc3ccc(N(C)c4ccnc(Nc5ccc(CS(C)(=O)=O)cc5)n4)cc3)cc2)CC1`, for which the inhibition was 8.38% in [1]; -0.3% in [2]; 0.27% in experiment [3]; -1.64% in [4]; 1.5% in [5]; 2.03% in experiment [6]. For the same molecule, the inhibition in experiment [7] is 3.05%; in [8], 0.58%; in experiment [9], -0.28%; in [10], -0.2%; in [11] it was -0.35%; in experiment [12], 0.13%. In addition, the inhibition in [13] was 2.14%; in experiment [14] it was 1.17%; in experiment [15] it was 1.29%; in experiment [16], 3.16%; in experiment [17], 17.6%; in experiment [18], -0.55%. The inhibition in [19] was found to be 17.4%; in experiment [20], 2.62%.
Take `CS(=O)(=O)CCNCc1nc(-c2ccc3ncnc(Nc4ccc(OCc5cccc(C(F)(F)F)c5)cc4)c3c2)cs1`: the inhibition is 1.07% in experiment [1]; 0.16% in experiment [2]; -0.13% in experiment [3]; 0.25% in [4]; 3.14% in [5]; 2.6% in experiment [6]. For the same molecule, the inhibition in [7] is 2.29%; in experiment [8], 0.49%; in experiment [9], -0.28%; in experiment [10], -0.54%; in experiment [11], -0.33%; in experiment [12] it was -0.43%. Moreover, the inhibition in experiment [13] was 0.97%; in experiment [14], 1.44%; in experiment [15], -0.14%; in [16], 4.28%; in [17], 0.42%; in [18], 1.04%. Moreover, the inhibition was determined as 2.49% in experiment [19] and 2.22% in [20].
On to `c1ccc(Nc2ncc(-c3ccccc3)o2)cc1`, for which the inhibition in experiment [1] was 2.64%; in experiment [2] it was -0.05%; in [3], -0.71%; in experiment [4] it was 2.61%; in experiment [5], 10.9%; in [6] it was 6.62%. The inhibition is 6.17% in experiment [7]; 1.47% in [8]; 3.45% in experiment [9]; -1.31% in experiment [10]; -0.45% in experiment [11]; 0.11% in experiment [12]. Besides, the inhibition in experiment [13] turned out to be 2.31%; in experiment [14], 2.01%; in experiment [15] it was 1.68%; in [16], 3.63%; in experiment [17], 12.6%; in experiment [18], 7.32%. Also, the values for the inhibition in experiment [19] and in experiment [20] were 13.8% and 5.72%, respectively.
For the molecule `C[C@@H](Oc1cc(-n2cnc3ccc(OCC4CCN(C)CC4)cc32)sc1C(N)=O)c1ccccc1C(F)(F)F`, the inhibition in experiment [1] is 43.4%; in experiment [2] it was 1.41%; in [3], 2.84%; in [4], 1.57%; in experiment [5], 7.24%; in [6], -1.2%. For the same molecule, the inhibition in experiment [7] was determined as 10.8%; in [8], 18.7%; in experiment [9] it was 68.4%; in experiment [10] it was 0.26%; in [11] it was 1.56%; in [12], 8.51%. Also, the inhibition in [13] is 47.6%; in experiment [14] it was -0.8%; in [15] it was -1.08%; in [16] it was 13.5%; in [17], 65.6%; in experiment [18], 6.88%. Further, the inhibition in experiment [19] was 30.3%; in experiment [20] it was -2.73%.
